Data reported in PubChem BioAssay AID2221 (Broad Institute, 2009).
Screen size: about 290,000 compounds; about 2,200 (0.76%) were called active. For the sample, actives were picked, then their nearest neighbours and some compounds at random. Values without a mark were called inactive. Cut-off read from the data, not from the text of the source: active = inhibition above about 30%; inconclusive = no clear call, values can overlap the other calls; inactive = below that.

Each molecule was assayed against Protein RecA (Mycobacterium tuberculosis (strain ATCC 25618 / H37Rv)) (UniProt P9WHJ3) (assay: Mtb RecA intein splicing inhibitors, primary screen, biochemical, fluorescence, HTS (AID 2221;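 note: 0% = vehicle wells and 100% = reference inhibitor control wells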)). Conditions: cell-free RecA intein splicing, stronger effect = higher value, concentration not given here.
Protein RecA (Mycobacterium tuberculosis (strain ATCC 25618 / H37Rv)), sequence (P9WHJ3 whole entry, looked up): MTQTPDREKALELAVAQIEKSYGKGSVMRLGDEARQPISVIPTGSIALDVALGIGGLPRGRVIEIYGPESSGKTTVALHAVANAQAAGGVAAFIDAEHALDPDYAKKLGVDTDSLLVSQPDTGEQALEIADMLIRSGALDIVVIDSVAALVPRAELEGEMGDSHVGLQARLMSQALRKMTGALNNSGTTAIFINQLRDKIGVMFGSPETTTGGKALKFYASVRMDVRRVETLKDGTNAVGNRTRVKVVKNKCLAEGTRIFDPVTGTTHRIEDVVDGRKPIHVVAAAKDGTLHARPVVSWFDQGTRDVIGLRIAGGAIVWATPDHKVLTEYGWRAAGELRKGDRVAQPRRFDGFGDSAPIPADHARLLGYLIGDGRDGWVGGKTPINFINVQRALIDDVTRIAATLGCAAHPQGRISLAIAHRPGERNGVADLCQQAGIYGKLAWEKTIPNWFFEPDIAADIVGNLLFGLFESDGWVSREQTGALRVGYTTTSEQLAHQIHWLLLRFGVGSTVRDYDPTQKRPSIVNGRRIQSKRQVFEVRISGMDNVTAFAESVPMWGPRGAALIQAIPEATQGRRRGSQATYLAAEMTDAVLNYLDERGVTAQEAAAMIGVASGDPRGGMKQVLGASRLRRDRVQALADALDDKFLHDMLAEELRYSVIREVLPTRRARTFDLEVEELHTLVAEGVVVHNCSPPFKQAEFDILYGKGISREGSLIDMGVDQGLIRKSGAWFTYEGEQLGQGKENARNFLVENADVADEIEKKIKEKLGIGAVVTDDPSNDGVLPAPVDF

Structure (SMILES)	inhibition
COc1ccccc1CC(=O)NCCc1c[nH]c2ccccc12	3.54%
CCOC(=O)c1ccccc1C(=O)N1CCOCCOCCOCC1	0.452%
COc1ccc(NC2=CC(=S)NC(C)(C)C2)cc1	1.09%
Cc1nn(C(C)(C)C)c(OC(=O)CC(C)C)c1S(=O)(=O)c1ccccc1	8.28%
CCN(CC)S(=O)(=O)c1cc([N+](=O)[O-])ccc1NNC(=O)Nc1ccccc1	0.713%
CCOC(=O)CSc1nnc(CNC(=O)c2cccs2)n1-c1cc(OC)ccc1OC	-0.643%
Cc1ccc(Nc2cc(C)nc3c(C)ccc([N+](=O)[O-])c23)cc1	63.3% (active)
Cc1ccc(SCC2=NNC(=O)C2)cc1	87.8% (active)
Cc1[nH]n(-c2cccc(Cl)c2)c(=O)c1-c1ccc(Cl)cc1	8.51%
CC/C(=N\NC(=O)c1c(C)nc2ccccn12)c1ccc(Cl)cc1	-3.74%
Cc1cc(C(=O)CCl)c(C)n1CC1COc2ccccc2O1 (configuration not stated)	40.6% (active)
CCOC(=O)C1=C(C)OC(N)=C(C#N)C1c1cncc(-c2ccc(F)cc2)c1 (configuration not stated)	2.26%
COc1ccc(Nc2ncnc3ccc(Br)cc23)c(OC)c1	-1.95%
CC(=O)Nc1cccc(NC(=O)CSc2nccn2Cc2ccc(F)cc2)c1	-1.4%
Cc1[nH]c(C)c(S(=O)(=O)N2CCN(c3cccc(C(F)(F)F)c3)CC2)c1C(=O)N1CCCC1	0.869%
CCOc1c(Br)cc(/C=C2\C(=O)N(CCC#N)N=C2C)cc1OC	89.5% (active)
CC(C)(C)OC(=O)c1c(N)n(CCCN2CCCC2=O)c2nc3ccccc3nc12	-350%
CC(CNc1ccc([N+](=O)[O-])c2cccnc12)Nc1c([N+](=O)[O-])cc(C(F)(F)F)cc1[N+](=O)[O-] (configuration not stated)	1.36%
NNC(=O)C1CC(O)CN1S(=O)(=O)c1ccc(Cl)cc1 (configuration not stated)	0.0391%
CC(=O)Oc1ccc(N(C(C)=O)S(=O)(=O)c2ccc3ccccc3c2)cc1Br	36.3% (active)
COc1ccc2sc(N(CCCN(C)C)C(=O)c3ccc(S(=O)(=O)N(C)C4CCCCC4)cc3)nc2c1	2.28%
CCN1CCN(c2ccc(NC(=O)c3cnccn3)cc2)CC1	-0.413%
CCOCC(=O)NCc1ccc2c(c1)cc(C)n2C	30.1% (active)

Structure (SMILES)	inhibition
COc1ccc(-c2cc(C(=O)Nc3ccccc3O)c3ccccc3n2)cc1	-0.565%
O=C(C(Cc1ccccc1)n1cccc1)N1CCN(C2CCCCC2)CC1 (configuration not stated)	1.21%
Cc1ccc(CNC(=O)CCN2C(=O)[C@@H]3Cc4ccccc4CN3C2=O)cc1	58% (active)
CC1(C)CC(=O)c2cnc3nc4ccccc4n3c2C1	-0.669%
N#Cc1c(-c2ccccc2)cc(-c2ccccc2)nc1SCC(=O)O	0.292%
CCOC(=O)c1cc(NC(=O)c2ccc(Cl)cc2)c(=O)oc1-c1ccccc1	-0.694%
CCOC(=O)C1=C(c2ccc(OC)cc2)C(=O)c2ccccc2C1=O	83.5% (active)
C[n+]1ccc(C(=O)NCc2ccccc2)cc1	1.21%
COC(=O)N(NC(=O)C(O)(C(C)C)C(C)C)c1ccccc1	-3.28%
COc1ccc(C(=O)NCCSc2ccccc2C)cc1	3.07%
Cc1ccc(C(=O)N/N=C\c2cc(Br)c(Br)o2)cn1	32% (active)
Cc1nn(-c2ccccc2)c2c1C(c1ccc(F)cc1)C(C#N)=C(N)O2 (configuration not stated)	43.3% (active)
CC(=O)C12CC(C)=C(C)CC1CC1C3CCC4=CC(=O)CCC4(C)C3CCC12C (configuration not stated)	36% (active)
COCc1cc(C)n(CC(=O)NCC2CCCO2)c(=O)c1C#N (configuration not stated)	-0.67%
CCNC(=O)CSc1nc(-c2ccccc2)cs1	0.44%
O=C(COc1coc(CN2CCN(c3ccccc3F)CC2)cc1=O)N1CCc2ccccc21	-2.58%
Cc1cccc(OCc2ccc(C(=O)Nc3ccc(F)cc3)cc2)c1	-2.68%
CC(=O)N(Cc1cc(=O)[nH]c2ccccc12)c1ccc(C)cc1C	2.74%
COc1ccc(C2/C(=C(/O)c3ccccc3)C(=O)C(=O)N2C)c(OC)c1 (configuration not stated)	1.48%
O=C(NCCc1ccccc1)Oc1ccc(Cl)cc1	6.61%
CC(Oc1cccc(Cl)c1)C(=O)NC1CC(C)(C)NC(C)(C)C1 (configuration not stated)	1.06%
CCCNC(=O)OC[C@H]1O[C@H](CCO/N=C/[C@@H](NS(=O)(=O)c2ccc(C)cc2)[C@H](C)/C=C/CC(=O)OC)C=C[C@@H]1Oc1ccc(OC)cc1	4.43%
Cc1cc(C(=O)N/N=C/c2ccccc2[N+](=O)[O-])c(C)o1	-1.48%

Structure (SMILES)	inhibition
O=C(CCN1C(=O)[C@@H]2Cc3ccccc3CN2C1=O)NCCc1ccccc1	-9.37%
O=c1oc2ccccc2c(NC2CCCCC2)c1NS(=O)(=O)c1ccc(Cl)cc1	-0.796%
O=c1[nH]c2ccccc2n2c(-c3ccccc3)nnc12	33.2% (active)
COc1ccc(N2CCN(C(=O)COc3ccc4c(C)cc(=O)oc4c3)CC2)cc1	-4.41%
CCN(CC)c1ccc2oc(=O)c(C)nc2c1	30.2% (active)
COc1ccc(N2CCN(C(C)=C3C(=O)c4ccccc4C3=O)CC2)cc1	-1.11%
O=C(c1cccc(N2CCCC2=O)c1)N1CCOCC1	2.18%
COc1ccc(-c2nnc(SCC(=O)Nc3cccnc3Cl)n2C)cc1	-0.381%
COC(=O)c1nc(NC(=O)c2ccc(Cl)cc2)n[nH]1	-2.52%
Cc1ccc(Nc2ccc(C(N)=O)cc2[N+](=O)[O-])cc1	2.38%
Cc1ccc(S(=O)(=O)NC2(C(F)(F)F)NC(=O)N(CCc3ccccc3)C2=O)cc1 (configuration not stated)	-2.6%
CCOc1ccc(N2CC(C(=O)N/N=C/c3sccc3C)CC2=O)cc1 (configuration not stated)	-0.809%
C[C@]12C=CC(=O)C=C1CC[C@@H]1[C@@H]2C(=O)C[C@@]2(C)[C@H]1CC[C@]2(O)C(=O)CO	1.39%
COc1cc(C2C(C#N)=C(N)Oc3n[nH]c(-c4ccccn4)c32)cc(OC)c1OC (configuration not stated)	17.2%
O=[N+]([O-])c1ccc2nc(-c3ccccn3)[nH]c2c1	0.606%
Oc1ccc(/C=N/NC2=NCCCCC2)c(O)c1	-9.19%
COc1cccc(NC(=O)c2ccc3c(SCC(=O)O)c4c(nc3c2)CCCC4)c1	16.6%
S=c1[nH]nc(-c2ccc(Cl)cc2)n1CC1CCCO1 (configuration not stated)	-1.85%
N#Cc1c(N)n(CCOC(=O)c2ccc(Cl)cc2)c2nc3ccccc3nc12	51.9% (active)
COCCCC1CCN(C(=O)C2CCC(=O)N(C3CCCCCC3)C2)CC1 (configuration not stated)	-0.89%
Cc1ccc(OCCCn2c(=O)oc3ccccc32)cc1	2.53%
Cc1cccc(NC(=O)NC(=S)NC(=O)c2ccccc2)c1	1.58%
CN(C)S(=O)(=O)c1ccc(C(=O)NCCN=C2NS(=O)(=O)c3ccccc32)cc1	-1.53%

Structure (SMILES)	inhibition
O=C1N[C@H](Cc2ccccc2)C(=O)N[C@H]1Cc1cn(S(=O)(=O)c2ccccc2)c2ccccc12	2.29%
O=C(Nc1ncccc1O)c1ccc(S(=O)(=O)N2CCCCCC2)cc1	-0.935%
COc1ccc(S(=O)(=O)/N=C2\C=C(NS(=O)(=O)c3ccccc3)C(=O)c3ccccc32)cc1	36.2% (active)
CC1CC(C)(C)CC2(C1)NC(=O)N(CC(=O)Nc1nccs1)C2=O (configuration not stated)	-1.2%
Cc1nc(-c2ccccc2)sc1C1(C)CC(c2cccnc2)=NO1 (configuration not stated)	1.29%
Cc1ccc(-c2nnc(Nc3ccc(C(=O)N(C)C)cc3)c3ccccc23)cc1S(N)(=O)=O	-0.54%
CC(=O)C1C(c2cccc(Oc3ccccc3)c2)NC(=O)NC1(O)C(F)(F)F (configuration not stated)	-2.89%
CCOC(=O)N1CCC(c2cc(=O)n(-c3ccccc3)[nH]2)CC1	95.5% (active)
COc1ccc(COC(=O)NC(C(=O)O)c2ccccc2)cc1 (configuration not stated)	-3.65%
O=C(Cc1ccccc1)Nc1ccc(C(=O)Nc2ccccc2C(=O)O)cc1	0.81%
CC(C)C(NC(=O)C1CCC(C(C)(C)C)CC1)C(=O)NCCCN1CCCCC1 (configuration not stated)	0.406%
O=[N+]([O-])c1c(NCCO)cc(Sc2nc3ccccc3s2)c2nonc12	94.4% (active)
Cc1ccc(SC(CC(=O)c2ccc(C(C)(C)C)cc2)C(=O)O)cc1 (configuration not stated)	8.11%
COc1c(O)ccc2c1CN1CCc3cc4c(cc3C1C2)OCO4 (configuration not stated)	68.5% (active)
O=C(C1CCN(Cc2ccc(Cl)cc2)CC1)N1CCN(Cc2ccc3c(c2)OCO3)CC1	-0.0543%
CCSc1nnc(NC(=O)c2ccc(C)cc2)s1	2.42%
Cc1ccc(Cl)cc1NC(=O)C1CCN(S(C)(=O)=O)CC1	4.05%
CC(=O)c1cccc(NC(=O)c2ccncc2)c1	-0.301%
Oc1ccc(/C=N/Nc2nc(-c3ccccc3F)nc3ccccc23)c(O)c1	10.7%
Cc1cc(=O)n2nc(N3CCC(C(=O)Nc4c(F)c(F)c(F)c(F)c4F)CC3)sc2n1	0.056%
CC(C)(C)n1nc(Cc2cccc3ccccc23)c(C#N)c1N	4.34%
C/C(N)=C(/C#N)C(=O)COC(=O)C1=NN(c2ccccc2)C(=O)CC1	-0.739%
COc1ccc(-c2[nH]nc3c2C(c2ccncc2)C(C#N)=C(N)O3)cc1 (configuration not stated)	69.7% (active)
